Screens (PubChem BioAssay)
SENP8 block-1 = inhibitors of human SENP8 protease. purified SENP8, Z-RLRGG-aminoluciferin cleavage, luminescence. inhibition, % at 10 µM. actives 1.2% (n = 330,000). AID 2540; in the data active = inhibition above about 50%
SENP6 block = inhibitors of human SENP6 protease; Q9GZR1; Recombinant SENP6 catalytic domain, aminoluciferin luminescence; inhibition, % at 10 µM; actives 1.8% (n = 330,000); AID 2599;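 active = inhibition above about 50% at the single tested dose, limit read from the data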;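 also: plate controls were DMSO wells with enzyme for no effect and DMSO wells lacking enzyme for full effect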
HSP90 inh = blocks HSP90-mediated luciferase refolding in reticulocyte lysate | actives 0.91% (n = 290,000) | inhibition, % at 5.6 µM | Rabbit reticulocyte lysate, luciferase refolding luminescence, 3 h;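 active = inhibition above the screen-wide mean plus 3 SD, computed separately per campaign, cut at about 16% in these data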;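 also: 0% = DMSO wells and 100% = 60 µM geldanamycin wells; inhibitors lower the luminescence because luciferase stays unfolded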
SENP7 block = blocks the human protease SENP7 | Q9BQF6 | recombinant SENP7, Z-RLRGG-aminoluciferin luminescence, 40 min | inhibition, % at 5 µM | actives 1.5% (n = 330,000) | AID 434973;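 active = inhibition above about 50% at the single test dose, limit read from the data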;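 also: plate controls were DMSO with enzyme for no effect and no enzyme buffer wells for full effect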
Target sequence (Q9BQF6 706-1050 limits assumed): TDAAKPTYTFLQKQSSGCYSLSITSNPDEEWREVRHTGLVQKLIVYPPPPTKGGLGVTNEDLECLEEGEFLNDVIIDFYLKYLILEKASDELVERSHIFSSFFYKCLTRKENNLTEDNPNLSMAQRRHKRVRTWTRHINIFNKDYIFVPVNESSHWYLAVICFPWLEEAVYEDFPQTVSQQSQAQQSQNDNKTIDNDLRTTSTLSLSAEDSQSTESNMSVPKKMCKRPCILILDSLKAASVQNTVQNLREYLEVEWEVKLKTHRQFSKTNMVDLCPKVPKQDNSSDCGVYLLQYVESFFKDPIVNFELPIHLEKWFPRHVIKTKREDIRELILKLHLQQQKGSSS
SENP8 block-2 = inhibitors of human SENP8 protease. Q96LD8. recombinant SENP8, Nedd8 substrate fluorescence. inhibition, % at 20 µM. actives 0.64% (n = 360,000); in the data active = inhibition mostly above about 40%, no sharp cut-off; inactive = mostly below about 27%
HSP90 confirm = confirmation of HSP90 inhibitors | shares compounds with HSP90 inh | rabbit reticulocyte lysate, luciferase refolding luminescence, 3 h | inhibition, % at 5.9 µM | actives 64% (n = 2,300); in the data active = inhibition above about 18%;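 also: 0% = vehicle wells and 100% = reference inhibitor wells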
FLuc counter = firefly luciferase inhibition, HSP90 counter-screen | shares compounds with HSP90 inh | purified native firefly luciferase, luminescence | inhibition, % at 5.9 µM | actives 48% (n = 2,300);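 active = inhibition above the mean inhibition of all tested sample wells plus 3 SD, cut at about 10% in these data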;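 also: 0% = DMSO with luciferase and 100% = wells lacking luciferase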
SENP8 conf-1 = human SENP8 inhibition, confirmed | actives 40% (n = 6,200) | shares compounds with SENP7 block | Recombinant SENP8, Z-RLRGG-aminoluciferin luminescence, 60 min | inhibition, % at 12.5 µM;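 active = mean inhibition across replicates above about 50%, limit read from the data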
SENP6 confirm = human SENP6 inhibition, confirmed; shares compounds with SENP7 block; recombinant SENP6, Z-RLRGG-aminoluciferin luminescence; inhibition, % at 12.5 µM; actives 58% (n = 6,200); AID 488915
SENP7 confirm = confirmation of human SENP7 protease inhibitors; shares compounds with SENP7 block; recombinant SENP7, Z-RLRGG-aminoluciferin luminescence, 40 min; inhibition, % at 12.5 µM; actives 69% (n = 6,200)
Casp3 SENP sel = inhibits human caspase-3 in SENP selectivity test | inhibition, % at 12.5 µM | actives 60% (n = 6,200) | purified caspase-3, Z-DEVD-aminoluciferin luminescence, 60 min | shares compounds with SENP7 block | AID 488918;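 active = mean inhibition above about 50%, limit read from the data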;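 also: plate controls were enzyme with DMSO for no effect and wells without caspase-3 for full effect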
Target sequence (P42574 28-227 limits assumed): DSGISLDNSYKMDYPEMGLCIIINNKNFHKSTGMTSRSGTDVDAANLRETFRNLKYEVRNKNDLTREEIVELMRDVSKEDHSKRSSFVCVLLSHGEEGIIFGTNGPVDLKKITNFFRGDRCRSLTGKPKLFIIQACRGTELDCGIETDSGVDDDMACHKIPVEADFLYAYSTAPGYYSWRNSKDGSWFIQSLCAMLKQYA
Luc interf = interferes with luciferase luminescence in SENP counter-screen; shares compounds with SENP7 block; Pre-incubated SENP8/Z-RLRGG-aminoluciferin, luciferase luminescence interference; inhibition, % at 12.5 µM; actives 39% (n = 6,200);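 active = mean inhibition above about 50% when retested at one dose, limit read from the data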;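 also: plate controls were DMSO wells with completed reaction for no effect and substrate without enzyme for full effect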
SENP8 conf-2 = confirmation of human SENP8 protease inhibitors; shares compounds with SENP8 block-2; purified SENP8, Nedd8-AMC/pro-Nedd8 cleavage fluorescence, 30 min; inhibition, % at 25 µM; actives 15% (n = 1,400); AID 624319; in the data active = inhibition mostly above about 39%, no sharp cut-off; inactive = mostly below about 34%
* hit, by the source's call. The list is not random: actives were taken first. Their share in the collection is about 2.8%.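 The calls were made as follows, unless noted: active = mean inhibition above about 50% in the one-dose retest (limit read from the data); inactive = the rest.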

COc1ccc(SC2=C[C@@]3(O)CC[C@@H](O)[C@@](Sc4ccc(OC)cc4)(C2=O)[C@H]3O)cc1 was read as SENP8 block-2 2.
NS(=O)(=O)c1c(Sc2ccccc2C(=O)O)ccc2ccccc12 was read as SENP8 block-1 -9, SENP6 block 94*, HSP90 inh 23*, SENP7 block 52*, SENP8 block-2 5, HSP90 confirm 20*, FLuc counter -17, SENP8 conf-1 -4, SENP6 confirm 0, SENP7 confirm -4, Casp3 SENP sel 2 and Luc interf 40.
Screening Cc1cccc(NC(=O)c2ccc3c(c2)OCCO3)c1 returned SENP8 block-1 85*, SENP6 block 86*, HSP90 inh 34*, SENP7 block 92*, SENP8 block-2 9, HSP90 confirm 48*, FLuc counter 36*, SENP8 conf-1 7, SENP6 confirm 93*, SENP7 confirm 101*, Casp3 SENP sel 94* and Luc interf 90*.
Screening CCN(CC)c1ccc(N/C(N)=N/c2nc(C(F)(F)F)cc(=O)[nH]2)cc1 returned SENP8 block-1 -10, SENP6 block -6, HSP90 inh -6, SENP7 block -7 and SENP8 block-2 16.
COCCn1c(C)cc(/C=N/NC(=O)c2cc3ccccc3cc2O)c1C was read as SENP8 block-1 4, SENP6 block -2, SENP7 block 3 and SENP8 block-2 -255.
Cc1ccc(N=Nc2cc(C)ccc2N)cc1 was read as SENP8 block-1 98*, SENP6 block 99*, HSP90 inh 26*, SENP7 block 100*, SENP8 block-2 35, HSP90 confirm 63*, FLuc counter 61*, SENP8 conf-1 99*, SENP6 confirm 100*, SENP7 confirm 103*, Casp3 SENP sel 97* and Luc interf 96*.
Cc1cccc2c1N(C)C(=O)C2=O was read as SENP8 block-1 -5, SENP6 block 3, HSP90 inh 2, SENP7 block -9 and SENP8 block-2 3.
Screening COc1ccc(C)cc1NC(=O)C1CCN(C(=O)c2ccc(C(C)(C)C)cc2)CC1 returned SENP8 block-1 3, SENP6 block 9, HSP90 inh -4, SENP7 block 2 and SENP8 block-2 6.
`CN=C1S/C(=C\c2cc(C)n(-c3ccccc3F)c2C)C(=O)N1C` gave SENP8 block-1 63*, SENP6 block 42, HSP90 inh 49*, SENP7 block 66*, SENP8 block-2 -14, HSP90 confirm 65*, FLuc counter 63*, SENP8 conf-1 86*, SENP6 confirm 88*, SENP7 confirm 96*, Casp3 SENP sel 70* and Luc interf 74*.
Screening Cc1ccc(C)c(C(=O)COC(=O)c2cccc(N3C(=O)c4c(C)nc5ccccc5c4C3=O)c2)c1 returned SENP8 block-1 4, SENP6 block 2, HSP90 inh 27*, SENP7 block 5, SENP8 block-2 42*, HSP90 confirm 14, FLuc counter -3 and SENP8 conf-2 14.
For O=C(O)c1cccc(-c2nc3ccccc3[nH]2)c1 the results were SENP8 block-1 94*, SENP6 block 94*, HSP90 inh 73*, SENP7 block 99*, SENP8 block-2 -51, HSP90 confirm 80*, FLuc counter 60*, SENP8 conf-1 96*, SENP6 confirm 97*, SENP7 confirm 100*, Casp3 SENP sel 89* and Luc interf 96*.
`O=C(Nc1ccc(N2CCOCC2)cc1)C1CCN(S(=O)(=O)Cc2ccccc2)CC1` gave SENP8 block-1 3, SENP6 block -11, HSP90 inh 25*, SENP7 block 2, SENP8 block-2 40*, HSP90 confirm 0, FLuc counter -5 and SENP8 conf-2 7.
For O=C(COC(=O)CNC(=O)c1ccc(Cl)cc1)Nc1ccc2c(c1)OCCO2 the results were SENP8 block-1 -2, SENP6 block -4, HSP90 inh 0, SENP7 block 17 and SENP8 block-2 14.
`O=C(Cc1ccccc1)c1nc2ccccc2s1` gave SENP8 block-1 54*, SENP6 block 69*, HSP90 inh 1, SENP7 block 39, SENP8 block-2 48*, SENP8 conf-1 0, SENP6 confirm 64*, SENP7 confirm 87*, Casp3 SENP sel 62*, Luc interf 43 and SENP8 conf-2 67*.
`N#CC(C#N)=c1ccc2c(c1)NC1(CCCCC1)N=2` gave SENP8 block-1 18, SENP6 block 15, HSP90 inh 52*, SENP7 block 9, SENP8 block-2 42*, HSP90 confirm 7, FLuc counter 1 and SENP8 conf-2 24*.
For COc1cc(C)c(C(=O)Oc2cc(C)c(C(=O)O)c(O)c2C)c(O)c1C(=O)O the results were SENP8 block-1 2, SENP6 block -3, SENP7 block -1 and SENP8 block-2 -70.
Screening c1ccc(-c2cn3c4c(sc3n2)CCCC4)cc1 returned SENP8 block-1 96*, SENP6 block 97*, HSP90 inh 33*, SENP7 block -6, SENP8 block-2 15, HSP90 confirm 83*, FLuc counter 80*, SENP8 conf-1 90*, SENP6 confirm 95*, SENP7 confirm 103*, Casp3 SENP sel 95* and Luc interf 29.
C[n+]1cccc2c(Br)ccc([O-])c21 was read as SENP8 block-1 93*, SENP6 block 95*, HSP90 inh 19*, SENP7 block 87*, SENP8 block-2 117*, HSP90 confirm 3, FLuc counter -2, SENP8 conf-1 11, SENP6 confirm 40, SENP7 confirm 17, Casp3 SENP sel 6, Luc interf -1 and SENP8 conf-2 69*.
`Cc1csc(NC(=O)c2cn3ccccc3n2)n1` gave SENP8 block-1 70*, SENP6 block 84*, HSP90 inh 54*, SENP7 block 85*, SENP8 block-2 -5, HSP90 confirm 70*, FLuc counter 62*, SENP8 conf-1 65*, SENP6 confirm 86*, SENP7 confirm 97*, Casp3 SENP sel 95* and Luc interf 16.
